ANO1 activ: mouse TMEM16A channel activation, primary screen. HEK293 TMEM16A/YFP-H148Q/I152L, iodide quench fluorescence; active compounds read low. B-score at 10 µM. 0.3% of 340,000 active. AID 623877;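 active means fluorescence-ratio B-score plate-corrected deviation score at least 3 library SD below zero, with starting fluorescence score within 5 deviations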;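 further: channel opened by trigger with iodide after compound preincubation; score built on the fluorescence ratio of max minus min over baseline; more negative score means more quench and so TMEM16A activation or potentiation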
ANO1 block: mouse TMEM16A channel inhibition, primary screen; Q8BHY3; HEK293 TMEM16A/YFP iodide influx fluorescence, ionomycin; normalized B-score (activity score, 25-100; higher = stronger inhibition) at 10 µM; 1.2% of 310,000 active;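 active means ratio plate-corrected score three or more library SD toward inhibition, starting fluorescence score within five deviations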;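 further: score derived from kinetic fluorescence span divided by baseline fluorescence per well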
CHT inh: human CHT choline transport inhibition; Q9GZV3; CHT-expressing cells, membrane potential dye, choline response; active compounds read low; B-score at 10 µM; 0.86% of 310,000 active; AID 488975;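 active means B-score over 3 SD under the library average, and starting fluorescence ratio not unusually high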;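 further: choline stimulus applied at its EC90 after an EC20 pre-addition; B-score computed on integrated fluorescence ratio after choline addition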
Target sequence (Q9GZV3 whole entry, looked up): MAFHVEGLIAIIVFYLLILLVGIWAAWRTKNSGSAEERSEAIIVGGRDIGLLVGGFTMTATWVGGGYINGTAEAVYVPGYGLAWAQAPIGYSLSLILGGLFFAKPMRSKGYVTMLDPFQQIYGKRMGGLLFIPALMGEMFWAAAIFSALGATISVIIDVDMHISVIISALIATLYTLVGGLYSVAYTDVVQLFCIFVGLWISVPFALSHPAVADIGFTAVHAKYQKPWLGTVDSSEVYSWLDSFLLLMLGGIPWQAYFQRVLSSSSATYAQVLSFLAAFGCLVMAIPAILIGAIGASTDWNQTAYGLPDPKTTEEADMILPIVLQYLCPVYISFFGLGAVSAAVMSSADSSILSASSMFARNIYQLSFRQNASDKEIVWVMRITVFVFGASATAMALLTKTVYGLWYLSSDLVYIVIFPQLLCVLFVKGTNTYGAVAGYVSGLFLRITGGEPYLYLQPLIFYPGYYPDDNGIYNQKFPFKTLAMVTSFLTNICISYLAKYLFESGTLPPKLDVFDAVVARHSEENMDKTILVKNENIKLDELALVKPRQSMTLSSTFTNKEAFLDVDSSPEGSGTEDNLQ
CHT allo act: allosteric activators of human choline transporter CHT. CHT-expressing cells, membrane potential dye, choline EC20; active compounds read high; LV-AA mutant CHT in HEK293 cells. B-score at 10 µM. 0.49% of 310,000 active. AID 488977;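 active means initial fluorescence not abnormally high and integrated response B-score, plate-corrected, over 3 SD above library mean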
CHT block conf: human CHT inhibition, confirmatory screen | CHT activity remaining % of control (active compounds read low), % at 10 µM | 70% of 2,400 active | CHT-expressing cells, choline membrane potential dye; LV-to-AA substituted CHT, HEK293 cells | shares compounds with CHT inh;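 active means choline transporter activity left, mean of duplicates at 10 µM, below buffer-only control mean minus 3 SD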;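 further: depolarization triggered by choline at its EC90 following an EC20 pre-addition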
HEK293 CHT ctr: CHT inhibitor counter-screen hit in parental HEK293 cells | shares compounds with CHT inh | membrane potential dye, choline response; active = decrease or increase beyond buffer ±3SD | membrane potential ratio readout (active if shifted either direction beyond buffer ±3SD; no single direction) at 10 µM | 4% of 2,400 active;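 further: parental cells lack the transporter so any hit is non-specific; ratio is peak minus trough fluorescence over baseline after EC90 choline challenge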
Of the large screens only hits and unclear results are named; the others gave an inactive call (follow-up assays come after a bar, where shown). A selection: hits, their analogues and other compounds. The true share with any hit is near 2.3%.

CCCCCCCCCCCCN1[C@@H](CC(=O)O)c2cc(C(F)(F)F)ccc2S1(=O)=O	ANO1 block 100, CHT inh -7.3 | CHT block conf 44% | HEK293 CHT ctr inactive
COc1ccccc1-c1cc(C(F)(F)F)nc(S(=O)(=O)CCCC(=O)N2CCOCC2)n1	CHT inh -5.1
Cc1ccc(/C=N/NC(=O)c2n[nH]c3c2CCCC3)cc1	none
Cc1cc(N2CCN(c3nc(-c4ccccc4)cs3)CC2)c2ccccc2n1	none
CN(C)C(=O)N1CCN(S(=O)(=O)c2ccc3ccccc3c2)CC1	CHT inh -6.67 | CHT block conf 5.6% | HEK293 CHT ctr inactive
COc1ccc(C(=O)c2cc([N+](=O)[O-])ccc2N2CCN(C)CC2)cc1	CHT inh -6.9 | CHT block conf 44% | HEK293 CHT ctr 4.7
CC(=O)NCCc1nc2ccccc2n1CCOc1cccc(C)c1	none
CCCCCc1cc(=O)oc2c(C(CCN(CC)CC)c3cc(OC)c(OC)c(OC)c3)c(OC)cc(OC)c12 (centres undefined)	CHT inh -5.8 | CHT block conf 51% | HEK293 CHT ctr inactive
CCOC(=O)c1[nH]c(C)c(C(=O)N2CCc3ccccc32)c1C	CHT inh -6 | CHT block conf inactive | HEK293 CHT ctr 2.4
CCOC(=O)c1nn(-c2ccccc2)c2nnc(Cc3ccc(Cl)cc3)c(=O)n12	none
CC1CCCCN1CCNC(=O)CN1C(=O)CSc2ccc(S(=O)(=O)N3CCCCC3)cc21 (centres undefined)	CHT inh -6.7 | CHT block conf 45% | HEK293 CHT ctr inactive
O=C1c2cccnc2C(=O)N1Cc1ccc(S(=O)(=O)N2CCOc3ccc(Cl)cc32)cc1	CHT inh -5.05 | CHT block conf inactive | HEK293 CHT ctr inactive
CN1/C(=C\C=Nc2cc(S(=O)(=O)N3CCOCC3)ccc2N2CCOCC2)C(C)(C)c2ccccc21	none | CHT block conf 21% | HEK293 CHT ctr inactive
Cc1noc(NS(=O)(=O)c2ccc(NC(=O)c3oc4ccc(Cl)cc4c3C)cc2)c1C	CHT inh -5.6 | CHT block conf 59% | HEK293 CHT ctr inactive
O=C(N/N=C/c1cccc(Oc2ccccc2)c1)c1cccc(O)c1	CHT inh -5.26 | CHT block conf 66.5% | HEK293 CHT ctr inactive
S=C(NCc1ccco1)Nc1cccc(Cl)c1	none
O=C(Nc1nccs1)c1ccc(Br)s1	none
COc1ccc(C(=O)N/C(=C\c2cccc3ccccc23)C(=O)N2CCN(C)CC2)cc1	none (no result: ANO1 block, CHT inh, CHT allo act)
C=C(C)COc1ccc2c(C)c(C)c(=O)oc2c1OCC(=C)C	none
CCOCCCn1c(=S)[nH]c2cc(C(=O)NC3CCCCC3C)ccc2c1=O (centres undefined)	none
O=C(CCCn1cncn1)N1CCCC(Nc2ccc(F)cc2)C1 (centres undefined)	none
COCCn1c(SCC(=O)N2CCCc3ccccc32)nc2ccccc2c1=O	CHT inh -5.24 | CHT block conf inactive | HEK293 CHT ctr inactive
O=C1c2c([N+](=O)[O-])cc([N+](=O)[O-])cc2S(=O)N1Cc1ccccc1 (centres undefined)	none
COc1cccc(OC)c1OCCCCCc1c(C)n[nH]c1C	CHT inh -6.5 | CHT block conf 45% | HEK293 CHT ctr inactive
COc1ccc(Nc2ncnc3ccccc23)cc1	none
CC(OC(=O)c1cc2sccc2n1C)C(=O)NC(C)(C)C (centres undefined)	CHT inh -9.2 | CHT block conf 59% | HEK293 CHT ctr inactive
CC(C)=CCN1CCN(Cc2cn(C(C)C)c3ccccc23)CC1CCO (centres undefined)	CHT inh -4.98 | CHT block conf 39.8% | HEK293 CHT ctr inactive
OC[C@@H]1[C@@H](c2ccccc2)C(c2ccc(F)cc2)=NN1c1ccccc1	none (no result: ANO1 block, CHT inh, CHT allo act)
Cn1c2ccccc2c2cnn(CC(=O)NCCCN3CCN(c4ccccc4F)CC3)c(=O)c21	CHT inh -5.49 | CHT block conf inactive | HEK293 CHT ctr inactive
O=C(NCc1ccccn1)c1c(-c2ccccc2)sc2ccccc12	none (no result: ANO1 block, CHT inh, CHT allo act)
COc1ccc(-c2csc3ncnc(N4CCN(CCO)CC4)c23)cc1	CHT inh -7.9 | CHT block conf 42% | HEK293 CHT ctr inactive
CCCCc1ccc(NC(=S)NCC2CCCO2)cc1 (centres undefined)	CHT inh -10.7 | CHT block conf 49.0% | HEK293 CHT ctr inactive
Cc1nnc(SCCn2c(N3CCC(Cc4ccccc4)CC3)nc3c2c(=O)[nH]c(=O)n3C)s1	none (no result: ANO1 activ)
Cc1ccc(S(=O)(=O)N2[C@@H](c3ccc(F)cc3)C(C(=O)O)=CC[C@H]2c2ccc(C(C)C)cc2)cc1	ANO1 block 100, CHT inh -6.3 | CHT block conf 65% | HEK293 CHT ctr inactive
N#Cc1c(N)nc(SCc2ccccn2)c(C#N)c1-c1cccs1	CHT inh -7.3 | CHT block conf 49.3% | HEK293 CHT ctr inactive
COc1ccc(C(C(=O)NC2CCCCC2)N(C(=O)c2ccco2)c2ccccc2C(C)=O)cc1OC (centres undefined)	CHT inh -5.1 | CHT block conf 71% | HEK293 CHT ctr inactive
Cc1ccc(Nc2nc(-c3ccccc3)cs2)nc1	none
Cc1ccc2nc(C3CCN(CC(=O)Nc4ccc5c(c4)OCCO5)CC3)[nH]c2c1	none
Cc1cccn2c(=O)c(C=C(C#N)C#N)c(N3CCN(c4ccccc4)CC3)nc12	none
C=CCOc1cccc(NC(=O)c2ccccc2SC)c1	none
O=C(C[n+]1cc(Br)cc2ccccc21)c1ccccc1	CHT inh -6.4 | CHT block conf 56% | HEK293 CHT ctr 2.4
CC1CCCC(C)N1CCCNC(=O)CN1C(=O)COc2ccc(S(=O)(=O)N3CCOCC3)cc21 (centres undefined)	none
CC(C)CN(C(=O)c1cc2ccccc2o1)c1c(N)n(CC(C)C)c(=O)[nH]c1=O	none
COC(=O)c1ccccc1NC(=O)CSc1nnc(CNS(=O)(=O)c2ccc(C)cc2)n1C	none (no result: ANO1 block, CHT inh, CHT allo act)
COc1cccc(OCC(O)CN2CCN(CCN3C(=O)c4cccc5cccc(c45)C3=O)CC2)c1 (centres undefined)	none
CCOC(=O)c1nn(-c2ccc(Cl)cc2)c2nnc(Cc3ccc(C)cc3)c(=O)n12	CHT inh -5.9 | CHT block conf inactive | HEK293 CHT ctr inactive
CC(C)(C)NCC(O)COc1c(F)cc(Br)cc1F (centres undefined)	none
Cc1ccc(S(=O)(=O)NC(=O)c2ccc(-c3ccc(C)c4ccccc34)o2)cc1	ANO1 block 25, CHT inh -5.01 | CHT block conf inactive | HEK293 CHT ctr inactive
CCOC(=O)C1CCCN(c2c(NCCC(C)C)c(=O)c2=O)C1 (centres undefined)	none
Cc1cc(OCc2cc(C(=O)NCCN3CCCCC3CO)no2)cc(C)c1Cl (centres undefined)	CHT inh -5.4 | CHT block conf 49% | HEK293 CHT ctr inactive
CC(C)CN1CCNC(=O)C1CC(=O)NCCc1ccc(C(F)(F)F)cc1 (centres undefined)	CHT inh -4.9 | CHT block conf inactive | HEK293 CHT ctr inactive
